# Source: article PMC4552634, “A New Set of Chemical Starting Points with Plasmodium falciparum Transmission-Blocking Potential for Antimalarial Drug Discovery” (PLoS ONE, 2015)
# Among all 13,000 compounds or so, about 3,200 (25%) showed an effect of 50% or more. The list shows a part of the results.
# System: P. falciparum stage V gametocytes
# Design: BacTiter-Glo ATP luminescence viability of purified stage V gametocytes in 384-well plates, per cent inhibition versus DMSO
# Conditions: 48 h, 5 µM; inhibitor
row,Structure (SMILES),% Inhibition [%]
1,Cc1nc(-c2cccc(Nc3nccc(NCC(O)c4ccc(C(F)(F)F)cc4)n3)c2)cs1 (stereo not drawn) [TCMDC-136591],22.87
2,Cc1ccc(Sc2ccc(NC(=O)CN3CCN(C(=O)c4ccco4)CC3)cc2)cc1C [TCMDC-124861],2.666
3,OCCN1CCN(C(=S)NC2CCCCC2)CC1 [TCMDC-123848],-10.92
4,CCNc1cc(C(=O)N[C@@H](Cc2ccccc2)[C@H](O)CNCCc2cccc3ccccc23)cc(N2CCCC2=O)c1 [TCMDC-134568],-9.566
5,Oc1cccc(-c2cnc3ccc(NCc4ccc(F)cc4)nn23)c1 [TCMDC-136676],39.41
6,N#Cc1ccc(-c2ccc(C(=O)NCCCCN3CCC(c4nc5ccccc5[nH]4)CC3)cc2)cc1 [TCMDC-133362],24.39
7,CCCNCc1ccc(-c2ccc(CN(CCOC)C(=O)c3cscn3)cc2)nc1 [TCMDC-141525],101.5
8,Cc1ccc(CNC(=O)[C@H](Cc2ccccc2)Nc2cc(C)nc(NCCc3ccc(F)cc3)n2)cc1 [TCMDC-134788],66.59
9,COc1cc(NC2=C(c3ccccc3)C(=O)c3ccccc32)ccn1 [TCMDC-135283],73.83
10,Cn1c(=N)n(CC(=O)OCc2ccc(OCc3ccccc3)cc2)c2ccccc21 [TCMDC-138698],4.888
11,ON=C(c1nc2ccccc2[nH]1)c1nc2ccccc2[nH]1 [TCMDC-125758],102.3
12,CCC(=O)Nc1nnc(Cc2ccc(OC)c(OC)c2)s1 [TCMDC-125741],-62.68
13,COc1cc2c(cc1OC)C(C(=O)c1ccccc1)=NCC2.Cl [TCMDC-141993],35.87
14,Cc1cccc2nc(-c3cccc(-c4cccc(CN5CCN(c6ccc(C#N)cn6)CC5)c4)c3)[nH]c12.O=C(O)C(F)(F)F [TCMDC-133118],18.89
15,COc1ccc(NC(=O)[C@H](CC(C)C)Nc2cc(C)nc(NCC3CCCCC3)n2)cc1 [TCMDC-134917],-43.94
16,CS(=O)(=O)NCCCNCc1ccc(-c2ccc(-c3nc4cc(C(F)(F)F)ccc4[nH]3)s2)cc1.O=C(O)C(F)(F)F [TCMDC-133076],-24.74
17,CCN(CC)CCN(Cc1ccc(-c2ccc(C(F)(F)F)cc2)cc1)C(=O)Cn1c(CCc2ccc(F)c(F)c2F)nc(=O)c2cccnc21 [TCMDC-141002],20.31
18,O=C(NCCCN1CCN(c2cccc(Cl)c2)CC1)c1ccc(-c2nc3cc(Cl)c(Cl)cc3[nH]2)cc1 [TCMDC-140077],1.638
19,Cc1ccc(C(=O)Nc2ccc(C)c(OC3CCN(CCC(C)C)C3)c2)cc1 (stereo not drawn) [TCMDC-133981],-13.13
20,CCOC(=O)c1c(C)n(C2CCCCCC2)c2cc(Br)c(O)cc12 [TCMDC-124588],-95.43
21,Cc1ccccc1C1CCN(C2CCC(NC(=O)C3=Cc4ccccc4OC3)CC2)CC1 (stereo not drawn) [TCMDC-133553],-49.51
22,COc1ccc(-c2ccc(Nc3cccc(S(=O)(=O)CCN4CCC(CCN(C)C)CC4)c3)nc2)cn1 [TCMDC-134376],26.53

row,Structure (SMILES),% Inhibition [%]
1,CCOC(=O)c1cccc(N/C(N)=N/c2nc(C)cc(NCCc3ccccc3)n2)c1 [TCMDC-138372],76.13
2,O=C(/C=C/c1ccc(Cl)c(Cl)c1)NC1CCC(CN2CCC(c3nc4ccccc4s3)CC2)CC1 (stereo not drawn) [TCMDC-140215],29.32
3,O=C(C=Cc1ccc(Cl)c(Cl)c1)NCCCCCN1CCCC(CCCNC(=O)c2ccc3c(c2)OCO3)C1 (stereo not drawn) [TCMDC-139580],81.7
4,O=C(O)C(F)(F)F.O=C(O)Cc1ccc(-c2c[nH]c3ncc(-c4cccc5ncccc45)cc23)cc1 [TCMDC-136372],46.28
5,CC(=O)N(Cc1cccc(-c2cccc(CNCc3ccc4c(c3)OCO4)c2)c1)C1CCN(Cc2ccccc2)CC1 [TCMDC-140529],-13.98
6,COc1ccc2nccc([C@@H](O)CN3CCC(NCc4ccc5c(c4)NC(=O)C(C)(C)O5)CC3)c2c1 [TCMDC-141097],21.74
7,O=C(N1CCN(c2cccc(C(F)(F)F)c2)CC1)C(Cl)(Cl)Cl [TCMDC-125655],-5.728
8,O=C(NCc1ccc(F)cc1)c1ccc(N2CCN(c3ccncc3)CC2)cn1 [TCMDC-135157],0.3973
9,O=C(Nc1ccc(C(=O)N2CCN(CCN3CCN(c4cccc(C(F)(F)F)c4)CC3)CC2)cc1)c1ccc(C(F)(F)F)cc1 [TCMDC-138148],-21.85
10,O=C(Nc1ccc(Cl)c(Cl)c1)N1CCc2ccc(OCCCN3CCCCC3)cc2CC1 [TCMDC-141755],13.17
11,COc1ccc(C2N=C(N)N=C(N)N2c2ccc(Cl)cc2)cc1OC (stereo not drawn) [TCMDC-123670],-7.954
12,O=C(NCCN1CCOCC1)c1csc(C2CCCN(C(=O)c3ccc(O)c(-c4cc(Cl)cc(Cl)c4)c3)C2)n1 (stereo not drawn) [TCMDC-140155],11.07
13,O=C(NC(=S)Nc1cc(C(F)(F)F)cc(C(F)(F)F)c1)c1ccc(Cl)cc1 [TCMDC-124077],25.76
14,CCCC(C)n1ccc2c3c(N)nc(N)nc3ccc21 (stereo not drawn) [TCMDC-137964],-7.389
15,COc1ccc2nccc([C@@H](O)CN3CCC(NC(=O)C(c4cc5ccccc5o4)N4CCN(Cc5ccccc5)CC4)CC3)c2c1 (stereo partly drawn) [TCMDC-140988],30.33
16,N#Cc1ccc(-c2ccc(C(=O)NC3CCN(CCN4CCC(c5cn(CCO)c6ccccc56)CC4)CC3)cc2)cc1 [TCMDC-138858],-15.2
17,Cc1c(CNCCCNc2nc3cscc3[nH]2)sc(C(F)F)c1Br [TCMDC-141336],21.93
18,S=C(NCCc1ccc(Cl)cc1)N1CCC(CN2CCC(c3c[nH]c4ccccc34)CC2)CC1 [TCMDC-140193],39.79
19,O=C(C1CC1c1ccccc1)N(Cc1ccc(-c2ccc(CNCCc3ccccc3)cc2)cc1)C1CCNCC1 (stereo not drawn) [TCMDC-141443],108.5
20,CN(C)CCCNCc1ccc(-c2ccc(CNCCOc3ccccc3)cc2)cc1 [TCMDC-141457],91.94
21,O=C(/C=C/c1ccc(Cl)c(Cl)c1)NCCCCCN1CCC(NC(=O)Nc2cc(Cl)cc(Cl)c2)CC1 [TCMDC-135727],-63.17
22,Nc1nc(N)c2c(Oc3cccc(Cl)c3)cccc2n1 [TCMDC-137741],-2.704

row,Structure (SMILES),% Inhibition [%]
1,Cc1ccc(Cn2ncc(N3CCC(N)CC3)c(Cl)c2=O)cc1NC(=O)Nc1ccc(-c2ccccc2)cc1 [TCMDC-141932],107.1
2,CCCNC(=O)C1CCN(C(c2ccccc2)c2ccc(Cl)c(Cl)c2)CC1 (stereo not drawn) [TCMDC-135517],-34.35
3,CC(O)C1CCCCN1C(=O)c1cccc(-c2ccc(-c3nc4cc(C(F)(F)F)ccc4[nH]3)cc2)c1 (stereo not drawn) [TCMDC-132334],-28.97
4,COc1ccc(S(=O)(=O)N2CCCc3ccc(Br)cc32)cc1N1CCN(C(=O)C(Cl)(Cl)Cl)CC1 [TCMDC-139339],22.46
5,Cc1cccn2c(=O)c3cc(C(=O)NC4CCCCC4)c(=N)n(CCCn4ccnc4)c3nc12 [TCMDC-125136],14.71
6,CCOC(=O)c1c(NC(=O)c2ccccc2)sc2c(O)c(CNC3CCCCC3)ccc12 [TCMDC-124070],25.8
7,CCCc1cc(N2CCC(c3ccccc3)(N3CCCCC3)CC2)nc(Nc2ccc(OC)cc2)n1 [TCMDC-132389],-43.67
8,Cc1[nH]c(C)c(-c2ccc(-c3ccc(Cl)cc3)cc2)c(=O)c1Cl [TCMDC-137416],50.46
9,O=C(Nc1ccc(Cl)c(Cl)c1)Nc1ccc2c(c1)CCNCC2 [TCMDC-133731],29.44
10,Cc1cc(Nc2ccc(Oc3ccc(Cl)cc3)cc2)nc(N)n1 [TCMDC-138073],-5.729
11,Cc1ccc(NC(=O)Nc2ccccc2)cc1-c1ccc(C(=O)Nc2ccncc2)cc1 [TCMDC-133701],-4.063
12,Cc1cc(NCCCOc2ccc(Cl)cc2)nc(NCc2ccccc2)n1 [TCMDC-137548],-22.71
13,CCCCCCC1(C)N=C(N)N=C(N)C1c1ccc(Cl)c(Cl)c1 (stereo not drawn) [TCMDC-137594],22.11
14,Nc1c2c(nc3ccc(NC(=O)Cc4ccccc4)cc13)CCCC2 [TCMDC-139055],81.23
15,NCc1ccc(CNCc2cccc(-c3ccc(-c4nc5ccccc5[nH]4)cc3)c2)cc1 [TCMDC-132815],106.4
16,O=C(NC1CCC(CN2CCC(c3c[nH]c4ccccc34)CC2)CC1)c1cn(Cc2ccccc2)c2ccccc12 (stereo not drawn) [TCMDC-139888],107.9
17,O=C(Nc1ccc(OC2CCN(Cc3ccsc3)C2)c(Cl)c1)c1ccco1 (stereo not drawn) [TCMDC-133950],41.88
18,Cc1ccc2ccncc2c1N [TCMDC-138025],-56.11
19,O=C(c1cc(-c2ccco2)[nH]n1)N1CCN(S(=O)(=O)c2ccc(Cl)cc2)CC1 [TCMDC-124698],58.01
20,CCCCN(CCCC)C(=Nc1cccc(Cl)c1Cl)Nc1ccc(C#N)cc1O [TCMDC-140226],-14.17
21,Cc1cnc(-c2ccc(NC(=O)N3CCc4cc5nccc(N6CCN7CCC[C@H]7C6)c5cc43)c3ccccc23)o1 [TCMDC-140052],-7.754
22,CC(C)Cc1nc2nc(N)nc(N)c2cc1C(C)C [TCMDC-137930],2.497
